Compound activity as filed in PubChem BioAssay.
The list is not random: actives were taken first. Their share in the collection is about 8%.
RORg inh: ROR gamma (mouse) transcription inhibition; Potency, µM (highest dose often 53.6 µM), inactives show at the top dose activity change, negative = inhibition, actives largely listed as inhibitors; Drosophila S2 Gal4-RORgamma UAS-luciferase reporter, 20 h; actives 5.4% (n = 310,000); P51450; further: potency means the concentration at half of the fitted maximal effect; nearly all actives have a fitted effect of over 60% in size
Target sequence (P51450 whole entry, looked up, the tested form may be a part): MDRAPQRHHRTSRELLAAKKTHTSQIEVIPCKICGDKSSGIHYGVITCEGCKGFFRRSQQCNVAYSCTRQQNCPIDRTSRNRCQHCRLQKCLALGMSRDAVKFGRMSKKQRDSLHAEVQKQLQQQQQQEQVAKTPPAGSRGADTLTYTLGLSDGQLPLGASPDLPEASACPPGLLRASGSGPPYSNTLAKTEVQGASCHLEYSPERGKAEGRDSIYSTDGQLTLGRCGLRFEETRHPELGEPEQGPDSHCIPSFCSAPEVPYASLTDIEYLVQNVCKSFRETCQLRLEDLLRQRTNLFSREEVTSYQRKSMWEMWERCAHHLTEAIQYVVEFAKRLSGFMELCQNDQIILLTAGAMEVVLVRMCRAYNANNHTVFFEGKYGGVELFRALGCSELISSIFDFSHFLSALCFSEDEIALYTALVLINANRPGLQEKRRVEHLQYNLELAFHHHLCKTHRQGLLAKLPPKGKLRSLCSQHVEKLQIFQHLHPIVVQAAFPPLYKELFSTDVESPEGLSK
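Luciferase reporter read in Schneider cells carrying Gal4-RORγ (mouse) and UAS-Photinus luciferase; cells given compound 1 h before 700 uM copper sulfate induction, then incubated 20 h at ambient temperature.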
Gal4-VP16 FLuc: inhibits Gal4-VP16 luciferase reporter, ROR gamma counter-screen. Drosophila S2 Gal4-VP16 UAS-luciferase, luminescence, 20 h. Potency, µM (highest dose often 53.6 µM), without a hit: at the top dose activity, negative = inhibition, most hits filed as inhibitors. actives 3.5% (n = 310,000). AID 2546;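 further: Gal4-VP16 expression switched on by copper sulfate through the metallothionein promoter; potency means the concentration at half of the fitted maximal effect; nearly all actives have a fitted effect of over 50% in size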
Coupling enz: inhibits coupling enzyme system, counter-screen for aldolase hits | actives 0.67% (n = 290,000) | coupling enzyme system counterscreen, AmpLite Red fluorescence | activity change, negative = inhibition, % at 58.2 µM, hits read low | AID 2472; in the data active means activity change below about -30%
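Fluorescence at 525 nm excitation and 598 nm emission measured inhibition of the coupled detection system without aldolase. Compounds (at 57.5 uM final) were preincubated 10 min at room temperature with coupling enzyme reagent before a 20 min substrate/AmpLite Red step.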
TSHR antag: blocks TSH signaling through the human TSH receptor; actives 0.2% (n = 330,000); activity change, negative = inhibition, % at 11.5 µM; TSHR-expressing cells, TSH-stimulated cAMP HTRF, 2 h; stronger effect = lower value;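 active means activity change below a set negative limit, meaning inhibition stronger than a set level, cut at about -70% in these data; inconclusive means activity change between two set negative limits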
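Competitive HTRF cAMP read-out (cryptate anti-cAMP antibody, cAMP-d2; 30 min, room temperature) in freshly harvested TSHR cells. Compounds added before TSH at EC80 (4nM final), followed by 2 hours' incubation at 37 deg C.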
ELG1 DNA repair: ELG1-dependent DNA repair inhibition. AID 504467. Potency, µM (highest dose often 46.1 µM), inactives show top-dose activity change, negative = inhibition, actives largely listed as inhibitors. HEK293T ELG1-luciferase reporter, luminescence, 16 h; DNA damage induced by 5-fluorouridine. actives 2.3% (n = 330,000); further: potency means the concentration at half of the fitted maximal effect; nearly all actives have a fitted effect of over 55% in size
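Cells (2,000 per well) received 5-fluorouridine plus test compound or DMSO and were incubated 16 hr at 37 °C, 5% CO2. Luciferase activity was read by luminescence 30 min after ONE-Glo addition; signal suppression marked inhibition of damage-induced ELG1 function.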
Starred values were filed as active, the others as inactive; ? = inconclusive; · = not tested or not shown; [ ] = dose if it differs, or a comment. Unless noted, the call rests on the fitted dose curve; in most records, active means well fitted curve in the direction sought with a large enough effect; inconclusive means small, poorly fitted or top-dose-only effect, or another doubt; inactive means no such curve, though single readings can be large; an effect the other way counts as inactive or inconclusive. On the % scale 0 is the no-effect control and ±100 the full control effect.

SMILES	RORg inh	Gal4-VP16 FLuc	Coupling enz	TSHR antag	ELG1 DNA repair
NNc1ccc(Cl)nn1	10µM*	?	0	-3	?
Cn1nc(CC(=O)Nc2ccc3c(c2)OCCO3)c2ccccc2c1=O	-34%	7.9µM*	-1	-23	-15%
COc1ccccc1CCC(=O)Oc1ccc(C#N)cc1OC	?	11µM*	·	-12	3%
CCN(CC)S(=O)(=O)c1cc(C(=O)Nc2cc(C)on2)ccc1Cl	-6%	-5%	1	0	16µM*
Cc1cccc(C(=O)NCCC(=O)NCc2ccccc2Cl)c1	·	·	·	-3	1%
CCOC(=O)c1cnc2ccc(OCC)cc2c1N1CCN(C)CC1	5%	-8%	-39*	9	0%
Cc1c(C(=O)NCc2ccccc2CN2CCCC2)oc2ccc(F)cc12	·	·	·	-11	1%
O=C(N/N=C\c1ccncc1)c1ccccc1O	11µM*	?	3	38	?
COC(=O)CSc1ccc(S(=O)(=O)N2CCCCCC2)cc1[N+](=O)[O-]	1%	-2%	1	31	10µM*
S=C(NCc1ccccc1)NCc1ccccc1Cl	13µM*	20µM*	·	-9	4%
Cc1ccc(C(=O)Nc2ccsc2C(=O)O)cc1	11µM*	?	-7	5	?
O=C(CC1CCCC1)NNC(=O)c1ccc(Br)cc1	·	·	·	14	?
CS(=O)(=O)c1ccccc1C(=O)Nc1cccc2ncccc12	-1%	3%	4	15	0%
COc1ccccc1C(CNc1ccc(S(=O)(=O)N2CCCC2)cc1[N+](=O)[O-])N(C)C (stereo not given)	4%	5%	0	70	12µM*
CCOc1ccccc1NC(=S)N1CCN(c2ccccc2)CC1	?	?	2	2	-5%
O=C(N/N=C/c1ccc(Br)s1)c1cccs1	3.2µM*	5µM*	2	4	?
O=C(Cc1ccccc1)N/N=C/c1ccccc1F	2%	20%	0	-3	?
CCCCC(=O)NNC(=S)NC(=O)CCC	10µM*	?	-12	2	?
Cc1ccc(C(=O)Nc2nc(COc3ccccc3)cs2)s1	10µM*	-15%	-1	·	·
O=C(Nc1ccccc1O)c1ccccc1O	?	?	0	-11	?
COc1cc(OC)cc(C(=O)Nc2nnc(-c3cccnc3)o2)c1	1.4µM*	4.5µM*	0	-4	?
Cc1ccn(CC(=O)N/N=C/c2cc([N+](=O)[O-])ccc2O)n1	?	8.9µM*	5	-1	?
Cc1ccsc1-c1nc(CSCC(=O)N2CCN(c3ccccc3)CC2)c(C)o1	-4%	5%	5	-71*	?
Cc1ccc(S(=O)(=O)N2CCN(c3cc4c(cc3[N+](=O)[O-])n(C)c(=O)n4C)CC2)cc1	2%	-3%	0	-20	7.3µM*
COc1ccc(-n2c(C(C)n3nc(C)c([N+](=O)[O-])c3C)n[nH]c2=S)cc1 (stereo not given)	5%	-16%	2	13	?
SMILES	RORg inh	Gal4-VP16 FLuc	Coupling enz	TSHR antag	ELG1 DNA repair
CC(NC(=O)COC(=O)C1(C)CC1(Cl)Cl)c1ccccc1 (stereo not given)	·	·	·	6	0%
O=S(=O)(c1ccccc1)N1CCN(C(=S)Nc2ccc(F)cc2)CC1	-15%[10 µM]	2%	5	7	3%
O=C(Nc1cccc(Cl)c1)c1nc[nH]c1C(=O)NCCCCNC(=O)c1[nH]cnc1C(=O)Nc1cccc(Cl)c1	·	·	·	4	8%
OC[C@@H]1O[C@@H](Oc2ccc(O)cc2)[C@H](O)[C@@H](O)[C@@H]1O	22%	0%	-1	·	·
CC(Nc1cccc2ccccc12)C(=O)N/N=C/c1ccc([N+](=O)[O-])cc1 (stereo not given)	13µM*	14µM*	-46*	-1	-21%
COc1ccc(/C=N/NC(=O)C(=O)/C=C2\NC3(CCCC3)Cc3ccccc32)cc1	25%	-5%	0	10	23µM*
CC(OC(=O)c1ccco1)C(=O)NCc1ccc2c(c1)OCO2 (stereo not given)	3%	4%	2	7	14%
CCN(CC)C(=O)CSc1nc2ccccc2c(=O)n1CCC(=O)NCc1ccc(F)cc1	?	?	2	12	12µM*
CCc1ccc(-n2c(=S)sc3c(=O)n(-c4ccccc4C)c(SCC(=O)O)nc32)cc1	11%	0%	6	-12	-2%
COc1ccccc1-c1csc(N2CCC(C(N)=O)CC2)n1	·	·	·	-14	·
S=C1NCN(Cc2ccco2)CN1c1ccccc1	?	-5%	2	-5	-5%
CCN1N=C(C)C=C(c2ccccc2)n2c1nc1ccccc12	-13%	-2%	2	-11	?
S=C(Nc1cccnc1)NC1CCCC1	1%	-8%	-3	1	-15%
C#CCCCO/N=C1/C[C@@H](O)[C@@H](O)[C@@H]2[C@@H]3C(=O)N(Cc4ccccc4)C(=O)[C@H]3CC[C@H]12	4%[10 µM]	-11%[10 µM]	4	·	·
CCN(CC)C(=O)c1[nH]cnc1C(=O)NCC(=O)OCc1ccccc1	-22%	2%	0	-13	-9%
O=C(/C=C/c1ccccc1)CC(=O)c1ccccc1O	?	11µM*	-2	-14	?
Cc1ccc(S(=O)(=O)Nc2c(C)n(C)n(-c3ccccc3)c2=O)cc1	5%	0%	1	3	-4%
COc1ccc(CNS(=O)(=O)NCc2ccc(C)cc2)cc1OC	2%	?	2	-4	21µM*
CN1CCN(c2ccc(NC(=S)NC(=O)/C=C/c3ccco3)cc2)CC1	11µM*	11µM*	0	43	?
CCOc1ccc(N2C(=O)CC(SC(=NC)Nc3ccc4c(c3)OCO4)C2=O)cc1 (stereo not given)	-17%	2%	0	16	26µM*
O=C(Nc1nc(-c2ccccc2)cs1)C1CCCN(S(=O)(=O)c2cccc([N+](=O)[O-])c2)C1 (stereo not given)	0%	-3%	0	-19	16µM*
COc1ccc2oc(=O)c(C(=O)Nc3cccc(C)c3)cc2c1	2.2µM*	?	-2	-10	?
O=c1ccn(C2OC(COP(=O)(O)OP(=O)(O)OP(=O)(O)O)C(O)C2O)c(=O)[nH]1 (stereo not given)	-24%	-9%	2	·	·
Cc1cccc(NC(=O)C2C3C=CC(O3)C2C(=O)O)c1C (stereo not given)	·	·	1	3	21%
Cc1cc(C)nc(NC(=O)c2cc(-c3ccc4c(c3)OCO4)nc3ccccc23)c1	·	·	2	-2	18µM*
